Assay outcomes deposited in PubChem BioAssay by Broad Institute.
Only some compounds are listed: those with a hit (about 2.4% of all), similar ones and a draw of the others.
Pf Dd2 inh: blocks growth of Plasmodium falciparum Dd2 parasites; AID 1159554; activity change, % at 10 µM; P. falciparum Dd2 growth, SYBR Green, 72 h; stronger effect = lower value; actives 2.3% (n = 94,000); in the data active = activity change below about -80%; inconclusive = no clear call, values can overlap the other calls
C diff growth: inhibitors of Clostridium difficile growth | Clostridium difficile clinical isolate growth, OD600, 24 h; stronger effect = lower value | growth activity, negative = inhibition, % at 16 µg/mL (by protocol) | actives 0.25% (n = 86,000) | AID 1259249;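 active = mean growth activity at or below -80% and every replicate also at or below -80%; inconclusive = mean at or below -80% but some replicate above -80%; inactive = mean growth activity above -80%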;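 also: 0% = DMSO wells and -100% = levofloxacin 16 µg/mL wells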
* hit, by the source's call; u = inconclusive; x = no result given; ! = not active in a repeat.

SMILES	Pf Dd2 inh	C diff growth
CO[C@H]1CN(C)C(=O)c2cc(NC(=O)c3nc4ccccc4s3)ccc2OC[C@H](C)N(Cc2ccncc2)C[C@H]1C	x	-4
C[C@@H]1CN([C@@H](C)CO)C(=O)c2c(c3ccccc3n2C)-c2ccccc2CO[C@@H]1CN(C)Cc1cccc2c1OCCCO2	-85*	17
C[C@@H]1CCCCO[C@H](CN(C)S(=O)(=O)c2ccccc2)[C@H](C)CN([C@H](C)CO)C(=O)c2cc(NC(=O)Cc3ccccc3)ccc2O1	-61	x
CO[C@@H]1CN(C)C(=O)c2cc(NC(=O)Nc3ccc(Cl)c(Cl)c3)ccc2OC[C@H](C)NC[C@H]1C	-77	-98*
O=C(CC(F)(F)F)N1C[C@@H]2[C@H](c3ccccc31)[C@H](CO)N2C(=O)CN1CCOCC1	0	-2
C[C@H]1CN([C@@H](C)CO)C(=O)c2cccc(N(C)C)c2O[C@@H]1CN(C)Cc1ccc(C(=O)Nc2ccccc2N)cc1	u	-3
COc1ccc(C#Cc2ccc([C@@H]3[C@@H](CO)N4CCCCN(C(=O)Nc5ccccc5F)C[C@@H]34)cc2)cc1	-91*	-4
C[C@@H]1CCCCO[C@@H](CN(C)Cc2ccc3c(c2)OCO3)[C@@H](C)CN([C@H](C)CO)C(=O)c2cc(NC(=O)CCCCCC(=O)Nc3ccccc3N)ccc2O1	-85*	-2
C[C@H]1CN([C@@H](C)CO)C(=O)c2cc(NC(=O)CCC(F)(F)F)ccc2O[C@H]1CN(C)C	1	0
C[C@@H]1CN([C@H](C)CO)C(=O)c2c(c3ccccc3n2C)-c2ccccc2CO[C@@H]1CN(C)Cc1cccc2c1OCCCO2	-84*	16
COc1ccc(NC(=O)N(C)C[C@H]2OCCCC[C@@H](C)Oc3ccc(NC(=O)C4CCCCC4)cc3C(=O)N([C@H](C)CO)C[C@H]2C)cc1	-71	-5
COc1ccc(CN(C)C[C@@H]2OCCCC[C@@H](C)Oc3ccc(NC(=O)c4ccccc4)cc3C(=O)N([C@@H](C)CO)C[C@H]2C)cc1	-52	-6
COc1ccc2c3c(n(C)c2c1)[C@H](CO)N(CC1CC1)CC31CCN(C(=O)CN(C)C)CC1	-42	5
C[C@H](NC(=O)C[C@H]1C[C@@H]2c3cc(NS(=O)(=O)c4ccc(F)cc4)ccc3O[C@@H]2[C@H](CO)O1)c1ccccc1	-22	-8
C[C@H]1CN([C@@H](C)CO)C(=O)Cc2cc(NC(=O)Nc3ccccc3)ccc2O[C@@H]1CN(C)Cc1ccc2c(c1)OCO2	-32	3
C[C@@H]1CN([C@@H](C)CO)C(=O)c2cccc(NC(=O)Nc3ccc(C(F)(F)F)cc3)c2O[C@@H]1CN(C)Cc1ccccc1	-26	-98*
COc1cccc(S(=O)(=O)N(C)C[C@@H]2Oc3ncc(-c4cccc(C(=O)N(C)C)c4)cc3C(=O)N([C@@H](C)CO)C[C@H]2C)c1	-65	-4
C[C@@H]1CN([C@H](C)CO)C(=O)c2cc(NC(=O)c3ccccc3)ccc2O[C@@H](C)CCCCO[C@H]1CN(C)C(=O)Nc1cccc2ccccc12	-70	-4
COc1ccc(S(=O)(=O)N(C)C[C@H]2OCCCC[C@H](C)Oc3ccc(NC(=O)Nc4ccc(F)cc4)cc3C(=O)N([C@H](C)CO)C[C@H]2C)cc1	-81*	0
N#Cc1ccc(-c2ccc(C3[C@@H]4CN(Cc5ccccc5F)C[C@H]3N4)cc2)cc1 (some centres not stated)	-89*!	44
COc1ccc(C#Cc2ccc3c(c2)[C@H]2[C@H](CCN2C(=O)Nc2ccc(C(F)(F)F)cc2)[C@@H](CO)N3C)cc1	-6	-3
CCCNC(=O)[C@H]1[C@H](CO)[C@H]2Cn3c(cccc3=O)[C@H]2N1C(=O)C1CCCC1	14	3
COc1ccc(NC(=O)N(C)C[C@H]2OCCCC[C@@H](C)Oc3ccc(NC(=O)Nc4ccc(C(F)(F)F)cc4)cc3C(=O)N([C@H](C)CO)C[C@H]2C)cc1	-83*	6
CCCC#Cc1ccc2c(c1)[C@@H]1[C@@H](CCN1S(=O)(=O)c1ccccc1F)[C@@H](CO)N2	-64	-4
O=C(C1CC1)N1C[C@@H]2N[C@H](C1)C2c1ccc(/C=C/c2ccccc2)cc1 (some centres not stated)	1	-7
SMILES	Pf Dd2 inh	C diff growth
COc1cccc(S(=O)(=O)N(C)C[C@H]2Oc3cc(C#CCN(C)C)ccc3S(=O)(=O)N([C@H](C)CO)C[C@@H]2C)c1	-67	-3
CCC(=O)N1CC2(CCN(C(=O)Nc3ccccc3F)CC2)c2c([nH]c3cc(OC)ccc23)[C@@H]1CO	-85*	-1
OC[C@@H]1Nc2ccc(-c3cccc(F)c3)cc2[C@H]2[C@@H]1CCN2Cc1ccc(F)cc1	-68	4
Cc1ccc(S(=O)(=O)N(C)C[C@@H]2Oc3c(NC(=O)CCCCCC(=O)Nc4ccccc4N)cccc3C(=O)N([C@H](C)CO)C[C@H]2C)cc1	-61	2
C[C@@H]1CCCCO[C@H](CN(C)C(=O)c2ccccc2)[C@@H](C)CN([C@H](C)CO)C(=O)c2cc(NC(=O)Nc3ccc4c(c3)OCO4)ccc2O1	6	14
CC(C)C#Cc1ccc([C@H]2[C@H](CO)N3C(=O)CN(C(=O)NC4CCCC4)C[C@@H]23)cc1	13	-10
Cc1ccc(-c2ccc([C@H]3[C@@H](CO)N4C(=O)CN(C(=O)Nc5cccc(F)c5)C[C@H]34)cc2)cc1	-84*	14
Cc1noc(C)c1S(=O)(=O)N(C)C[C@H]1OCCCC[C@H](C)Oc2ccc(NC(=O)Nc3ccc4c(c3)OCO4)cc2C(=O)N([C@H](C)CO)C[C@@H]1C	-22	-2
CCC(=O)NC[C@@H]1[C@@H](c2ccc(C3=CCCC3)cc2)[C@@H](CO)N1CC1CCCC1	-73	5
CCCC(=O)N1CCC2(CC1)CN(Cc1ccccc1F)[C@@H](CO)c1c2c2ccc(OC)cc2n1C	-83*	5
C[C@@H]1CN([C@@H](C)CO)C(=O)c2ccccc2-c2ccccc2CO[C@H]1CN(C)S(=O)(=O)c1cccs1	15	1
N#Cc1cccc(-c2ccc3c(c2)[C@@H]2[C@@H](CCN2Cc2cncnc2)[C@H](CO)N3)c1	-78	-10
C[C@@H]1CCCCO[C@H](CN(C)CC2CC2)[C@H](C)CN([C@H](C)CO)C(=O)c2cc(NC(=O)Nc3ccc(C(F)(F)F)cc3)ccc2O1	-82*	6
COc1ccc2c3c(n(C)c2c1)[C@H](CO)N(C(=O)Nc1ccc(F)cc1)CC31CCN(C(=O)c2cccnc2)CC1	-80	-3
Cc1ccc(S(=O)(=O)N[C@H]2C=C[C@@H](CC(=O)NCc3ccncn3)O[C@H]2CO)cc1	25	1
CCCC(=O)N1CC2(C1)CN(Cc1ccccc1F)[C@H](CO)c1c2c2ccc(OC)cc2n1C	-87*	6
C[C@@H]1CN([C@@H](C)CO)C(=O)c2cccc(NC(=O)Nc3ccccc3)c2O[C@@H]1CN(C)Cc1ccc(C(=O)Nc2ccccc2N)cc1	-94*	1
COc1ccccc1NC(=O)N1CCCCN2[C@H](CO)[C@H](c3ccc(-c4cccc(C)c4)cc3)[C@H]2C1	-86*	-65
